Data taken from PubChem BioAssay (NCATS).
Inconclusive results are not listed. Active and inactive are the calls of the source. Calls follow the shape of the dose curve; as a rule, active = well fitted inhibition curve with a large enough effect; inconclusive = small, poorly fitted or top-dose-only effect; inactive = flat fitted curve, though single readings scatter.

test system: CRL-7250; test: qHTS assay to identify novel small-molecules to repurpose for Merkel cell carcinoma treatment (AID 1296009); conditions: MCC and control cell lines, CellTiter-Glo viability, 72 h; at 44.8 µM (top of the series) unless noted; also: nearly all actives have a fitted effect of over 60% in size
How it was run: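 Dose-response viability screen; 72 hr exposure at 37 degree celsius; CellTiter-Glo added, 10 min room temperature, luminescence read; RLUs scaled between no-cell and DMSO wells.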

SMILES | outcome
Cc1ccc(S(=O)(=O)NC(=O)NC2CCCCC2)cc1 | inactive
O=C(OOC(=O)c1ccccc1)c1ccccc1 | inactive
CC(C(=O)O)c1ccc2c(c1)[nH]c1ccc(Cl)cc12 (stereo not drawn) | inactive
O=C1O[C@H](CO)[C@@H](O)[C@H](O)[C@H]1O | inactive
NS(=O)(=O)c1cc2c(cc1Cl)NC(C(Cl)Cl)NS2(=O)=O (stereo not drawn) | inactive
CCN1CCN(C(=O)N[C@@H](C(=O)N[C@@H]2C(=O)N3[C@@H]2SC(C)(C)[C@H]3C(=O)O)c2ccccc2)C(=O)C1=O | inactive
Nc1ncnc2c1ncn2[C@@H]1O[C@H](CO)[C@@H](O)[C@H]1O | inactive
CCCCCCCCCCCCCCCCCC(=O)OCC(O)CO (stereo not drawn) | inactive
Cc1cc(CCCOc2c(C)cc(-c3noc(C(F)(F)F)n3)cc2C)on1 | inactive
CCC(Cc1c(I)cc(I)c(N)c1I)C(=O)O (stereo not drawn) | inactive
CCOC(=O)O[C@]1(C(=O)OCCl)CC[C@H]2[C@@H]3CCC4=CC(=O)C=C[C@]4(C)[C@H]3[C@@H](O)C[C@@]21C | inactive
CC(=O)Nc1ccc(/C=N/NC(N)=S)cc1 | inactive
O=C(O)CSCC(=O)NC1CCSC1=O (stereo not drawn) | inactive
COc1ccc(C2CNC(=O)C2)cc1OC1CCCC1 (stereo not drawn) | inactive
CCOc1nc2cccc(C(=O)O)c2n1Cc1ccc(-c2ccccc2-c2nn[nH]n2)cc1 | inactive
CC1(C)Oc2ccc(C#N)cc2[C@@H](N2CCCC2=O)[C@@H]1O | inactive
CCOC(=O)C(O)c1ccccc1 (stereo not drawn) | inactive
CCOC(=O)C1=C(C)NC(C)=C(C(=O)OC)C1c1cccc([N+](=O)[O-])c1 (stereo not drawn) | inactive
